Sampled rows, rich in hits. Any-hit rate of the full collection: about 2.4%.
CHO-K1 Ca ag: counter-screen for M1 agonists: effect in parental CHO-K1 cells. AID 602248, 2012. Fluo-8 calcium fluorescence; scaled to maximal ATP response, vehicle zero. activation, % at 3 µM. actives 0.48% (n = 360,000); in the data active means activation above about 15%;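 further: untransfected CHO-K1 host cells lacking M1 receptor as counterscreen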
CHO-K1 Ca antag: M1 antagonist counterscreen hit in parental CHO-K1 cells | inhibition, % at 3 µM | ATP-induced calcium, Fluo-8 fluorescence | AID 602250 | actives 0.6% (n = 360,000);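 active means inhibition above a per-plate cutoff, the plate's mean sample inhibition plus 3 SD, cut at about 24% in these data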;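 further: 0% = DMSO plus EC80 ATP and 100% = DMSO alone without ATP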
M1 antag: human M1 muscarinic receptor antagonists, primary screen, CHO-K1 cells, Fluo-8 calcium fluorescence, 1536-well; CHO-K1 hM1, ACh EC80 antagonist; inhibition, % at 3 µM; actives 1.3% (n = 360,000);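 active means percent inhibition above its own plate's cutoff, namely the mean of that plate's compound wells plus 3 SD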;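 further: peak over basal fluorescence ratio during 140 s after agonist addition; 0% = ACh EC80 plus DMSO and 100% = DMSO alone without agonist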
Target sequence (P11229 whole entry, looked up): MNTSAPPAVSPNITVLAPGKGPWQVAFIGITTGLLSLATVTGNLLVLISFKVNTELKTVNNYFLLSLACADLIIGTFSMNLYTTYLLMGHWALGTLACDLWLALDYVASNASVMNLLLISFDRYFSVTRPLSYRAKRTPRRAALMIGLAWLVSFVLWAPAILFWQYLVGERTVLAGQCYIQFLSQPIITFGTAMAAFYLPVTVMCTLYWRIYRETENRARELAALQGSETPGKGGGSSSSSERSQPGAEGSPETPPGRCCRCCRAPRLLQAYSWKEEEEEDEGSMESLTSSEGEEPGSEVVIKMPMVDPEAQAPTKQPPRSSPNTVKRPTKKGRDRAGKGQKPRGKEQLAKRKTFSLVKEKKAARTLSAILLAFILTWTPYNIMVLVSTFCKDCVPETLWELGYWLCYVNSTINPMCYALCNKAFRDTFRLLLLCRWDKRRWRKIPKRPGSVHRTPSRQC
CHRM1 agonist: human M1 muscarinic receptor agonists, primary screen, Fluo-8 calcium fluorescence, CHO-K1 cells, HTS; Muscarinic acetylcholine receptor M1 (Homo sapiens), P11229; CHO-K1 hM1, agonist mode; 0% DMSO, 100% acetylcholine EC100; activation, % at 3 µM; actives 0.33% (n = 360,000);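 active means activation above the run's mean compound activation plus 3 SD, cut at about 16% in these data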;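 further: peak over basal fluorescence ratio within a 140 s kinetic read after compound addition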
M1 PAM parental: nonselective calcium activators in parental CHO-K1 cells, primary screen, counter-screen for M1 PAM project, cell-based, Fluo-8 calcium fluorescence, full deck, 1536-well; AID 602247, 2012; activation, % at 3 µM; actives 0.02% (n = 360,000); ATP EC20; 0% at ATP EC20, 100% at ATP max;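 active means activation above the run cutoff, the mean activation of all test compounds plus 3 SD, cut at about 40% in these data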;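 further: peak over basal fluorescence ratio in a 140 s read after ATP addition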
M1 PAM: human M1 muscarinic receptor positive allosteric modulators, primary screen, CHO-K1 cells, Fluo-8 calcium fluorescence, 1536-well; actives 0.088% (n = 360,000); CHO-K1 hM1, ACh EC20; 0% = ACh EC20, 100% = maximal ACh; activation, % at 3 µM; in the data active means activation above about 19%, passing the limit was not always enough
Active calls of the source: *; . = not tested or not shown.

SMILES	CHO-K1 Ca ag	CHO-K1 Ca antag	M1 antag	CHRM1 agonist	M1 PAM parental	M1 PAM
Nc1[nH]c(C(=O)c2ccccc2)c(-c2ccccc2Br)c1C(=O)c1ccccc1	1	-22	.	.	42*	.
CCCN1CCC(=O)N([C@H](CSc2ccccc2)c2ccccc2)CC1	1	-13	15	-14	17	-20
COc1ccc(C(=O)NNC(=O)c2cccc(F)c2)cc1	1	-7	-5	-3	16	4
CO/N=C(/CNC(=O)c1ccc(Cl)cc1Cl)c1ccc(Cl)cc1	0	-7	-2	-3	10	7
COc1ccccc1OCC(O)Cn1c(=N)n(CCN2CCCCC2)c2ccccc21 (stereo not given)	0	13	19*	-6	-7	-22
Cc1cc(C(=O)Nc2cccc(-c3ccc(N4CCOCC4)nn3)c2)ccc1[N+](=O)[O-]	5	18	35*	-3	-9	-17
O=C(CN1C(=O)NC2(CCCC2)C1=O)NNC(=O)c1ccc(Br)cc1	0	-1	-22	2	3	30*
Cc1cc(O)c(C=Nc2cccc(Cl)c2)c(=O)o1	2	7	-2	-2	17	4
CCOC(=O)c1ccc(NC(=S)NCCc2ccccc2F)cc1	15*	25*	61*	0	-14	-20
Cc1ccc(C(=O)NCC(=O)N(C)CC(=O)Nc2ccccc2Br)s1	0	8	3	0	-15	6
CNC(=O)/C(C#N)=C\c1cc(C)n(-c2ccc(N3CCOCC3)cc2)c1C	3	31*	5	-4	-15	-14
COc1cccc(-c2nc(CS(=O)(=O)CC(=O)NCCCN3CC(C)CC(C)C3)c(C)o2)c1 (stereo not given)	0	2	41*	-6	-12	-19
CCOc1ccc(NC(=O)CSc2ccc3nnc(-c4ccccn4)n3n2)cc1	0	-11	-12	0	-3	8
CC(C)N1CCC(N2CCN(Cc3ccc(-c4ccc(Cl)cc4)o3)CC2CCO)CC1 (stereo not given)	4	-6	13	-4	10	-5
CCCCCSc1nnc(N)s1	0	-2	-20	-2	18	27*
CCN(CC(=O)NCCCN1CCOCC1)S(=O)(=O)c1ccc(F)cc1	0	-12	6	0	-7	0
CC1CCN(CCc2nc3cc(NC(=O)NC4CCCCC4)ccc3n2C)CC1	0	-1	36*	-8	8	-19
CC1CCCC(C)N1C(=O)COc1ccc(C(=O)Nc2ccccc2N2CCOCC2)cc1 (stereo not given)	0	-6	34*	-2	4	6
Nc1c(C(=O)NCc2ccc3c(c2)OCO3)nnn1Cc1ccc(Br)cc1	18*	-3	0	16*	19	7
COc1ccc(S(=O)(=O)NCC2CCCN(Cc3ccccc3Cl)C2)cc1 (stereo not given)	0	3	51*	-6	-14	-24
CCOCCCNC(=O)c1[nH]c(C)c(C(C)=O)c1C	0	24*	-11	-1	-5	3
CCOC(=O)C1CCCN(C(=O)Cc2ccc(OC)c(OC)c2)C1 (stereo not given)	0	-7	-7	14	8	2
O=C(COC(=O)c1cc(-c2ccccc2)nc2ccccc12)NCC1CCCO1 (stereo not given)	1	-9	-3	-5	2	3
COc1ccc(NC(=S)N(CCCN2CCCCC2)Cc2cccs2)cc1	0	4	59*	-9	-4	-22
CN(C)CC/C=C1/c2ccccc2COc2ccc(CC(=O)O)cc21	0	6	-2	-9	-9	-9
CCCC(O)(c1ccccc1)C(CN1CCOCC1)c1ccccc1 (stereo not given)	0	-27	-16	-4	13	11
CCCn1nnnc1NCc1ccc(N2CCCC2)cc1	0	-10	58*	-7	8	-27
CCN(CC)S(=O)(=O)c1cccc(NC(=O)COC(=O)CCC(=O)c2ccc(F)cc2)c1	5	-7	-4	-6	23	5
